Compound activity deposited in PubChem by Broad Institute.
LANA DNA inh – KSHV C-LANA DNA binding inhibition; MBP-C-LANA/FAM-LBS DNA binding, fluorescence polarization; inhibition, % at 9 µM; 0.078% of 340,000 active; AID 504423;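 active = highest replicate inhibition at or above 60% at 9 µM, even if other replicates fall short; inactive = all replicates below 60% inhibition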
Keap1 Nrf2 FP – Keap1-Nrf2 (human) interaction inhibition | Keap1 Kelch-Nrf2 peptide fluorescence polarization, 1536-well | inhibition, % at 9.4 µM | 0.15% of 340,000 active | AID 504523; in the data active = inhibition above about 12%; inconclusive = no clear call, values can overlap the other calls; inactive = below about 7.3%;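 also: human Keap1 Kelch domain with fluorescein labeled Nrf2 9mer peptide probe; higher means more block of Keap1 binding to Nrf2 peptide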
Glyco luc inh – blocks N-linked glycosylation in D54 reporter cells; D54 ERlucT glycosylation luciferase reporter, 24 h; percent of 100 nM tunicamycin response; reporter increase, % at 12.5 µM; 0.23% of 360,000 active;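 active = mean luciferase reporter signal, scaled so untreated is 0 and the glycosylation-blocking control 100, at or above a set limit in every replicate; inconclusive = mean reaches the limit but not every replicate does; inactive = mean below the limit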;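 also: luciferase carries N-glycosylation sites so blocking glycosylation raises the light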
Casp6 inh – inhibitors of human caspase-6. 0.53% of 350,000 active. P55212. purified caspase-6, Z-VEID-R110 cleavage fluorescence. inhibition, % at 12.5 µM;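 active = mean inhibition across replicates at least about 35%, with every replicate also reaching that limit, limit read from the data; inconclusive = only one of the two criteria met; inactive = neither criterion met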
NSD2 inh – inhibitors of human histone methyltransferase NSD2 | 0.54% of 310,000 active | inhibition, % at 12.5 µM | NSD2 peptide methylation, AlphaScreen, 120 min | O96028; in the data active = inhibition above about 50%
Target sequence (O96028 whole entry, looked up): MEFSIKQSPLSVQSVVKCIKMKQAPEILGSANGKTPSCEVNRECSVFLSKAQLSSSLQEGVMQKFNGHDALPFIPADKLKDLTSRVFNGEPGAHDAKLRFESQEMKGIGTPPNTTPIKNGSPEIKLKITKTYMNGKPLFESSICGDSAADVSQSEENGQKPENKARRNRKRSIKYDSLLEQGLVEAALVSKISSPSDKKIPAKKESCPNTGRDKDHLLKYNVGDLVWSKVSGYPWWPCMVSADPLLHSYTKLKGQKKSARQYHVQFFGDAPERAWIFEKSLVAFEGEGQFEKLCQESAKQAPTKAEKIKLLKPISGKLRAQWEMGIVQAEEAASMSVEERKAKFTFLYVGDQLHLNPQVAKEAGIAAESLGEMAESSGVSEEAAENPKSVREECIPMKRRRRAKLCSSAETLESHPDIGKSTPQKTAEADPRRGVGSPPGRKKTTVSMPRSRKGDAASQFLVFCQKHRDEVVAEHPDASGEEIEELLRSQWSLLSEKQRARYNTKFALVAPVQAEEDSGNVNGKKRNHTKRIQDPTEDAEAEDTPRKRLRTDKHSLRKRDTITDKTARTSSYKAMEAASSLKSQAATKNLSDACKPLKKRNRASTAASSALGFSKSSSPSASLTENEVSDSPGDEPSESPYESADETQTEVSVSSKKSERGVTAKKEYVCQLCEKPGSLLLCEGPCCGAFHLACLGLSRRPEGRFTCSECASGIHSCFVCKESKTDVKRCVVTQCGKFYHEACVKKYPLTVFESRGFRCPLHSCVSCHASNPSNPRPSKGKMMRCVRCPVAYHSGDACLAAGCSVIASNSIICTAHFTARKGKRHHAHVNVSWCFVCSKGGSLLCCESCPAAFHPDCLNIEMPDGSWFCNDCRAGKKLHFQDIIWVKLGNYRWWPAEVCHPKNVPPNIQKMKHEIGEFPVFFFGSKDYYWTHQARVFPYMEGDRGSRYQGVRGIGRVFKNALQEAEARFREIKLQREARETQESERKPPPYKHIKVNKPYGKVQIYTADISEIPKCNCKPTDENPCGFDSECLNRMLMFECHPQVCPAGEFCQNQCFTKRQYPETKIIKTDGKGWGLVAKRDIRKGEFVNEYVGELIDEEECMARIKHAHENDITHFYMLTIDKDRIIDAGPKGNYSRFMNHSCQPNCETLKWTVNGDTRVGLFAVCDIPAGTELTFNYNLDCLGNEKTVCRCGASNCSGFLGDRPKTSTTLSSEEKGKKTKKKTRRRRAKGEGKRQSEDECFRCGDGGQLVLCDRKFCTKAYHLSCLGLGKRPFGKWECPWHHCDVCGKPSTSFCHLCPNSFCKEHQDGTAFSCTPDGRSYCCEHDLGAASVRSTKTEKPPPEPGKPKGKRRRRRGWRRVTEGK
HDAC3 inh – inhibitors of human histone deacetylase 3 | recombinant HDAC3, fluorogenic peptide/trypsin coupled, fluorescence | inhibition, % at 8.3 µM | 0.15% of 320,000 active; in the data active = inhibition above about 26%, passing the limit was not always enough; inconclusive = no clear call, values can overlap the other calls
A number is an active result. Compounds with a hit are over-represented: about 1.1% of the library has one in this group of screens.

Results for C[C@@H]1CN([C@@H](C)CO)C(=O)Cc2cc(NS(=O)(=O)c3cn(C)cn3)ccc2O[C@H]1CN(C)C(=O)Nc1cccc2ccccc12 ?
Casp6 inh: inactive

What do the screens show for `COC(=O)c1ccc(Cn2c(O)c(N=NC(N)=S)c3ccccc32)o1`?
LANA DNA inh: inactive; Keap1 Nrf2 FP: inactive; Glyco luc inh: inactive; Casp6 inh: inactive; NSD2 inh: inactive; HDAC3 inh: 39

How did CCOc1ccc(-c2nnc3n2N=C(c2ccc(OC)cc2)CS3)cc1 do in these assays?
LANA DNA inh: inactive; Keap1 Nrf2 FP: inactive; Glyco luc inh: inactive; NSD2 inh: inactive; HDAC3 inh: inactive

How did COc1ccc(C2=NN(C)C(=NCc3ccccc3)SC2)cc1 do in these assays?
LANA DNA inh: inactive; Keap1 Nrf2 FP: inactive; Glyco luc inh: inactive; Casp6 inh: inactive; NSD2 inh: inactive; HDAC3 inh: inactive

How did O=C(N/N=C\c1cc2c(cc1[N+](=O)[O-])OCO2)c1cccs1 do in these assays?
LANA DNA inh: inactive; Keap1 Nrf2 FP: inactive; Glyco luc inh: inactive; Casp6 inh: inactive; NSD2 inh: inactive; HDAC3 inh: inactive

How did O=C(C[C@H]1C=C[C@@H](NC(=O)c2cccc(F)c2)[C@H](CO)O1)Nc1nccs1 do in these assays?
Casp6 inh: inactive

How did O=C(CNC(=O)c1ccc(Br)o1)Nc1cccc(-c2cnc3ccccc3n2)c1 do in these assays?
LANA DNA inh: inactive; Keap1 Nrf2 FP: inactive; Glyco luc inh: 25.8; NSD2 inh: inactive; HDAC3 inh: inactive

How did O=C(O)CSc1cc(C(=O)c2ccccc2O)cn2c(=O)c3c(-c4ccccc4)csc3nc12 do in these assays?
LANA DNA inh: inactive; Keap1 Nrf2 FP: inactive; Glyco luc inh: inactive; Casp6 inh: 39; HDAC3 inh: inactive

How did COc1ccc(C2=Nn3c([n+](C)c4ccccc43)SC2)cc1 do in these assays?
LANA DNA inh: inactive; Keap1 Nrf2 FP: inactive; Glyco luc inh: inactive; Casp6 inh: inactive; NSD2 inh: inactive; HDAC3 inh: 31

How did CC(C)NC(=O)C1(C)CCN1C(=O)c1ccc2c(c1)OCO2 (stereo unspecified) do in these assays?
Glyco luc inh: inactive; Casp6 inh: 70.8; NSD2 inh: inactive

Results for COc1cccc(NC(=O)C[C@@H]2CC[C@H]3[C@H](COc4ccc(NC(=O)C5CC5)cc4C(=O)N3C)O2)c1 ?
Casp6 inh: inactive

Results for CCCOc1ccc(F)cc1-c1cc(C(=O)Nc2ccc(C(C)C)cc2)[nH]n1 ?
Glyco luc inh: 55.3; Casp6 inh: inactive; NSD2 inh: inactive

Results for CC(NC(=O)c1ccc(Cl)c(Cl)c1)c1ccc(-c2ccccc2)cc1 (stereo unspecified) ?
LANA DNA inh: inactive; Keap1 Nrf2 FP: inactive; Glyco luc inh: inactive; Casp6 inh: inactive; NSD2 inh: inactive; HDAC3 inh: inactive

Results for CCN(CC)CCNC(=O)c1ccc2c(c1NCCO)C(=O)c1ccccc1C2=O ?
Glyco luc inh: inactive; Casp6 inh: 35.8; HDAC3 inh: inactive

Results for C/C=C/c1ccc2c(c1)O[C@H](CN(C)Cc1ccc(C(=O)O)cc1)[C@@H](C)CN([C@@H](C)CO)S2(=O)=O ?
Casp6 inh: inactive

What do the screens show for `Cn1c(=O)[nH]c(=O)c2c1nc(NCCN)n2CCOc1ccccc1`?
LANA DNA inh: inactive; Keap1 Nrf2 FP: inactive; Glyco luc inh: inactive; Casp6 inh: inactive; NSD2 inh: inactive; HDAC3 inh: inactive

Results for O=C(Nc1sc2c(c1C(=O)O)CCC2)C(=O)N1CCOCC1 ?
LANA DNA inh: inactive; Keap1 Nrf2 FP: inactive; Glyco luc inh: inactive; Casp6 inh: 37.4; NSD2 inh: inactive; HDAC3 inh: inactive

How did Cc1cccn2c(=O)c3cc(C(=O)NCCc4ccccc4)c(=N)n(Cc4ccco4)c3nc12 do in these assays?
LANA DNA inh: inactive; Keap1 Nrf2 FP: inactive; Glyco luc inh: inactive; Casp6 inh: inactive; NSD2 inh: inactive; HDAC3 inh: inactive

What do the screens show for `O=C(NCC1COc2ccccc2O1)c1ccc(F)c(S(=O)(=O)N2CCOCC2)c1` (stereo unspecified)?
LANA DNA inh: inactive; Keap1 Nrf2 FP: inactive; Glyco luc inh: inactive; Casp6 inh: 52; NSD2 inh: inactive

What do the screens show for `Cc1nn(-c2ccccc2)c2c1P(=O)(O)/C(=C1\N(C)c3ccccc3C1(C)C)C=N2`?
LANA DNA inh: inactive; Keap1 Nrf2 FP: inactive; Glyco luc inh: inactive; Casp6 inh: 40; NSD2 inh: inactive; HDAC3 inh: inactive

How did CO[C@H]1CN(C)C(=O)c2cc(NC(=O)NC3CCCCC3)ccc2OC[C@@H](C)N(CC2CCOCC2)C[C@H]1C do in these assays?
Casp6 inh: inactive

What do the screens show for `C[C@H](CO)N1C[C@H](C)[C@@H](CN(C)Cc2cccc(C(=O)O)c2)Oc2ncc(C#CCN(C)C)cc2C1=O`?
Casp6 inh: inactive

Results for CCC(=O)N1CC2(C1)[C@@H](c1ccc(-c3ccc(F)cc3)cc1)[C@H](CO)N2C(=O)CC ?
Casp6 inh: inactive

What do the screens show for `O=C(C1CCOCC1)N1C[C@H]2[C@@H](c3ccccc31)[C@H](CO)N2C(=O)Nc1ccccc1F`?
Casp6 inh: inactive

What do the screens show for `C[C@H](CO)N1C[C@H](C)[C@H](CN(C)Cc2ccc3c(c2)OCO3)Oc2ccc(NC(=O)Cc3ccccc3)cc2CC1=O`?
Casp6 inh: inactive

Results for COc1cccc(CNC(=O)COC(=O)c2ccc(-c3ccc(O)cc3)cc2)c1 ?
Glyco luc inh: 27.6; Casp6 inh: inactive; NSD2 inh: inactive

How did CCNC(=S)Nc1cc(OC)c(NC(=O)c2ccco2)cc1OC do in these assays?
LANA DNA inh: inactive; Keap1 Nrf2 FP: inactive; Glyco luc inh: inactive; NSD2 inh: inactive; HDAC3 inh: inactive

How did COc1ccc(C(=O)NCC(=O)N/N=C/c2ccc(C)o2)cc1OC do in these assays?
LANA DNA inh: inactive; Keap1 Nrf2 FP: inactive; Glyco luc inh: inactive; Casp6 inh: inactive; NSD2 inh: inactive; HDAC3 inh: 56.0

How did O=C(Cc1cccc2ccccc12)NN1C(=O)CSC1=S do in these assays?
LANA DNA inh: inactive; Keap1 Nrf2 FP: inactive; Glyco luc inh: inactive; Casp6 inh: inactive; NSD2 inh: inactive; HDAC3 inh: inactive

Results for CSc1ccccc1NC(=O)c1ccc([N+](=O)[O-])cc1 ?
LANA DNA inh: inactive; Keap1 Nrf2 FP: inactive; Glyco luc inh: inactive; Casp6 inh: inactive; NSD2 inh: inactive; HDAC3 inh: inactive

What do the screens show for `Cc1ccc2nc(N3C(=O)C(O)=C(C(=O)c4ccc(C)o4)C3c3ccco3)sc2c1` (stereo unspecified)?
LANA DNA inh: inactive; Keap1 Nrf2 FP: inactive; Glyco luc inh: inactive; Casp6 inh: 48; NSD2 inh: inactive; HDAC3 inh: inactive

Results for O=C(NC[C@H]1N[C@H](CO)[C@@H]1c1ccc(C2=CCCC2)cc1)C1CCCC1 ?
Casp6 inh: inactive

What do the screens show for `Cc1ccc(-c2cnc3c(c2)C(=O)N([C@H](C)CO)C[C@@H](C)[C@H](CN(C)C(=O)c2cccnc2)O3)cc1`?
Casp6 inh: inactive

How did COc1ccc(C(=O)n2cnc(N)n2)cc1 do in these assays?
LANA DNA inh: inactive; Keap1 Nrf2 FP: inactive; Glyco luc inh: inactive; NSD2 inh: inactive; HDAC3 inh: 70.7

Results for O=C(C[C@H]1CC[C@@H]2[C@H](COC[C@@H](O)CN2Cc2cc(F)cc(F)c2)O1)Nc1nccs1 ?
Casp6 inh: inactive
